Most compounds without a hit are left out; they make up all but 1.6% or so of the library.
KCNQ2 block – blocks the rat KCNQ2 potassium channel. O88943. CHO-K1 KCNQ2, FluxOR thallium flux, 20 min; hits give low values. B-score at 10 µM. 310,000 tested, 1.1% active;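 active means fluorescence ratio B-score at most minus 3 library SDs, with starting brightness B-score within 2 library SDs, cut at about -5.5 in these data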
Target sequence (O88943 whole entry, looked up): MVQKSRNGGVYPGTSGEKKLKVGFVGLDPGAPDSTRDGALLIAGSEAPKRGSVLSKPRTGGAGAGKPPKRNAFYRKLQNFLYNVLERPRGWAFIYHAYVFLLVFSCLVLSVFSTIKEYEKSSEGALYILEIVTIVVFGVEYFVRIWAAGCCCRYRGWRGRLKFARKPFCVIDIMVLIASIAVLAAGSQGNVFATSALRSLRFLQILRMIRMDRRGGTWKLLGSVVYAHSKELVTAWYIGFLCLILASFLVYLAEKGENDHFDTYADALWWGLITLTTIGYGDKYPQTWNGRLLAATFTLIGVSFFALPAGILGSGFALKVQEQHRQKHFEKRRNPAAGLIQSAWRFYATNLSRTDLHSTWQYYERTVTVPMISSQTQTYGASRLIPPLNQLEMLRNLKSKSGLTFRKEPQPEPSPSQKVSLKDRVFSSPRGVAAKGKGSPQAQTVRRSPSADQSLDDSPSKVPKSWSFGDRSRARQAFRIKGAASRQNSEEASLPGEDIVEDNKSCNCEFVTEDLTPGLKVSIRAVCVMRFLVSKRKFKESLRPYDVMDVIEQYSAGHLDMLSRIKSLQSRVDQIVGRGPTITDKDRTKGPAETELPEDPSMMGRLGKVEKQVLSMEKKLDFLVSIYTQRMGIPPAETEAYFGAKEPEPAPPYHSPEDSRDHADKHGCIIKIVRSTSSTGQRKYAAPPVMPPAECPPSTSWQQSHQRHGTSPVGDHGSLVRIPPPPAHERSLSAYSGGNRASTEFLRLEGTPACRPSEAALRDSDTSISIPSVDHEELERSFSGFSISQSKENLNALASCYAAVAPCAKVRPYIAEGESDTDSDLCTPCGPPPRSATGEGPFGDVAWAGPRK
KCNQ2 enhance – enhances the rat KCNQ2 potassium channel; CHO-K1 KCNQ2, FluxOR thallium flux fluorescence; hits give high values; B-score at 10 µM; 310,000 tested, 0.54% active; AID 2239;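 active means fluorescence ratio B-score at least 3 SD of library B-scores, with initial fluorescence B-score within 3 of them, cut at about 5.3 in these data; same plate scores as AID 2156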;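 further: B-score of peak minus minimum over baseline fluorescence ratio after K+ and Tl+ stimulus; positive B-score means potentiation of KCNQ2 with more thallium influx and brighter signal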
* = called active by the depositor; i = inactive; x = no result given.

SMILES	KCNQ2 block	KCNQ2 enhance
O=C1CC2(CCN(S(=O)(=O)c3ccccc3F)CC2)Oc2ccccc21	i	1
Clc1cccc(CSc2nnc(-c3ccccn3)n2Cc2ccco2)c1	-6.7*	-6.7
COc1ccc(NC(=O)c2ccc(Br)o2)cc1	i	0.29
CC(=O)Nc1ccc(NC(=O)C2CC(=O)N(c3ccccc3Cl)C2)cc1 (centres undefined)	i	21*
COc1ccc(CNC(=O)CN2C(=O)CC(c3ccccc3)=Nc3ccccc32)cc1	i	x
Cn1c(COc2cccc3ccccc23)nnc1SCC(=O)OC1CCCCC1	i	x
O=C(CCl)Nc1cccc(S(=O)(=O)NC2=NCCC2)c1	i	0.02
CC1CCCN(C(=O)CN(C)S(=O)(=O)c2cccc3nsnc23)C1 (centres undefined)	i	x
O=C(NCc1ccco1)c1ccc(Cn2c(=O)c3ccccc3n(Cc3ccc(Cl)cc3)c2=O)cc1	-6.5*	-6.5
CCc1cccc(C)c1NC(=O)CSc1nnc(C)o1	i	0.02
COc1ccccc1CN(C)C(=O)c1cc(-c2cc(OC)c(OC)c(OC)c2)nc2ccccc12	i	x
COc1ccc(NC(=O)c2c3c(nc4ccccc24)CCC3)cc1	i	x
O=C(COC(=O)CNC(=O)c1ccco1)NCc1ccc(F)cc1	i	x
COc1ccc(C(=S)N2CCOCC2)cc1OS(=O)(=O)c1ccccc1[N+](=O)[O-]	-6.7*	-6.7
O=C(NCC(c1ccco1)N1CCc2ccccc2C1)C(=O)Nc1cc(F)ccc1F (centres undefined)	-6.2*	-6.2
CC(Oc1ccc(F)cc1F)C(=O)NNC(=S)NCC1CCCO1 (centres undefined)	i	x
Cc1ccccc1C(=O)N1CCC(C(=O)Nc2ccccn2)CC1	i	x
CC(C)Oc1ccc(CNC(=O)c2cc(S(=O)(=O)N3CCOCC3)cn2C)cc1	i	x
COc1ccc(/C=C/C(=O)c2ccc(O)cc2)cc1COc1ccc(F)cc1	i	x
Fc1cccc(CO/N=C/c2c(-c3ccccc3)nc3ccc(Cl)cn23)c1	-6.8*	-6.8
CCc1ccc(NC(=O)C2C3/C=C\CCCCC32)cc1 (centres undefined)	i	5.8*
CC(C)N1CCN(Cc2ccc3c(c2)Cc2ccccc2-3)CC1CCO (centres undefined)	i	0.32
C[n+]1cccc(O)c1SCc1ccccc1	i	0.79
CCOc1c(Cl)cc(/C=C/C(=O)N(CC)CC(=O)Nc2ccc(NC(C)=O)cc2)cc1OC	i	0.02
CCN(CC)CC(=O)Nc1ccc(C)cc1C(=O)c1ccccc1	i	x
SMILES	KCNQ2 block	KCNQ2 enhance
Cc1ccc(NC2=C/C(=N\S(=O)(=O)c3cccs3)c3ccccc3C2=O)c(C)c1	i	x
Cc1ccc(C(=O)Nc2cc(C(F)(F)F)ccc2N2CCCCC2)cc1[N+](=O)[O-]	-7.2*	-7.2
COCCNC(=O)C(c1ccc(C)cc1)N(C(=O)C(=O)NC1CCCC1)c1ccc2c(c1)OCCO2 (centres undefined)	i	x
Cc1cc(C(C)(C)C)oc1C(=O)N(CC(=O)NC1CCCC1)Cc1ccccc1Cl	-6.2*	-6.2
CCCC(C(=O)Nc1cccc(S(=O)(=O)N2CCCC2)c1)c1ccccc1 (centres undefined)	i	x
O=C(NN=C(Cc1ccccc1)Cc1ccccc1)c1ccc(F)cc1	-5.6*	-5.6
S=c1[nH]nc(-c2ccncc2)n1/N=C/c1cn(-c2ccccc2)nc1-c1ccccc1	i	x
CCN(Cc1ccccc1)C(c1ccncc1)c1nnnn1C(C)(C)C (centres undefined)	i	x
CC(C)(C)CC(=O)N[C@@H](Cc1ccccc1)c1nc2ccccc2[nH]1	-7.2*	-7.2
COc1ccc(C(=O)NCC(=O)OCC(=O)N2CCc3ccccc32)cc1	i	0.31
COC(=O)c1ccc(C)c(NC(=S)NCc2ccc(Cl)cc2)c1	i	0.41
O=C(CCCCCN1C(=O)[C@@H]2Cc3ccccc3CN2C1=O)Nc1cccc(F)c1	-5.8*	-5.8
NC(=O)C1(N2CCCCC2)CCN(CC(=O)Nc2ccc(Oc3ccccc3)cc2)CC1	i	0.6
CC(C)(C)c1ccc(CSc2nnc(-c3ccccn3)n2Cc2ccco2)cc1	-5.6*	-5.6
Cc1ccc(S(=O)(=O)NC2c3cccc4cccc(c34)C2Sc2ncccn2)cc1 (centres undefined)	-7*	-7
CC(=O)Oc1c(-c2ccco2)oc2ccccc2c1=O	i	5.9*
NS(=O)(=O)c1ccc(NC(=O)CSc2nc(Nc3ccccc3)nc(N3CCOCC3)n2)cc1	i	x
COc1ccc(CNS(=O)(=O)NCc2ccc(C)cc2)cc1OC	i	x
O=S(=O)(c1ccc(Cl)s1)N1CCN(CCc2ccccc2)CC1	i	0.56
COc1ccc(Cc2c(C)nc(N)nc2Cl)cc1	i	1.2
CN(C(=O)Cn1nnc(-c2cccnc2)n1)C1CCCCC1	i	x
CCOC(=O)CC1(NC(=O)C2CCC(=O)N(C3CC3)C2)CCCCC1 (centres undefined)	i	x
O=C(Cn1ccc(C(F)(F)F)n1)N=Nc1c(O)[nH]c2ccccc12	i	x
O/N=C/c1cc(Br)cc(Br)c1OCc1ccccc1	-5.6*	-5.6
CC(C)CN(C(=O)COC(=O)Cc1c[nH]c2ccccc12)c1c(N)n(Cc2ccccc2)c(=O)[nH]c1=O	i	0.73
SMILES	KCNQ2 block	KCNQ2 enhance
Cc1ccc(S(=O)(=O)NCCc2ccccc2)cc1	i	x
Cc1ccc(CNC(=S)Nc2ccc(NS(=O)(=O)c3ccc(C)cc3)cc2)cc1	i	x
CCOC(=O)C1CCCN(C(=O)c2cc(-c3ccc(C)cc3)nc3ccccc23)C1 (centres undefined)	-5.6*	-5.6
N=c1c2c(-c3ccccc3)c(-c3ccccc3)n(Cc3ccco3)c2ncn1CCCO	i	x
O=c1c2ccccc2nc(SCc2cc(F)cc3c2OCOC3)n1Cc1ccco1	-8*	-8
CC1CN(C(=O)CCC(=O)NCc2ccccc2Cl)c2ccccc2S1 (centres undefined)	-7.4*	-7.4
CCCCc1cc(=O)oc2cc(C)cc(OCC(=O)N3C[C@H]4C[C@@H](C3)c3cccc(=O)n3C4)c12	i	x
Cc1cc(C)nc(NCC(O)COc2ccccc2C)n1 (centres undefined)	-5.9*	-5.9
Cc1ccc(C)c(N2CCN(S(=O)(=O)c3csc(C(N)=O)c3)CC2)c1	i	x
COc1ccc(S(=O)(=O)Nc2cccc(S(=O)(=O)N3CCCC3)c2)cc1OC	i	0.2
COC(=O)CNC(c1ccccc1)c1cc(C)ccc1NC(=O)CNC(=O)OCc1ccccc1 (centres undefined)	-5.8*	-5.8
CCNC(=S)Nc1scc(-c2ccccc2)c1C(=O)OCC	i	12*
Cc1ccc(C(=O)Nn2c(N)c(S(=O)(=O)c3ccc(C)cc3)c3nc4ccccc4nc32)cc1	i	0.47
Cc1ccc(Cl)cc1NC(=O)COC(=O)CC1CC2CCC1C2 (centres undefined)	i	x
COc1ccc([N+](=O)[O-])cc1/C=N/NC(=O)Cc1ccccc1	i	6*
COc1ccc(-c2cc(C(=O)N(C)Cc3ccccc3F)c3ccccc3n2)cc1OC	i	x
CCOc1ccccc1Oc1c(C)oc2cc(OC(=O)c3ccco3)ccc2c1=O	i	x
CCN(CC)S(=O)(=O)c1cccc(NC(=O)COc2ccc(F)cc2Br)c1	-7.6*	-7.6
CC(=O)c1ccc(S(=O)(=O)N2CCCC(N(C)CCc3ccccn3)C2)cc1 (centres undefined)	i	0.77
Cc1cccc(C(=O)O/N=C2/CC3CCC2(C)C3(C)C)c1 (centres undefined)	-5.7*	-5.7
O=C(CSc1ccsc1[N+](=O)[O-])Nc1cc(F)ccc1F	i	x

From PubChem BioAssay
